In the library only some 3% were active in any assay of this set; here they are far more common.
Measles CPE: compounds protecting cells from measles virus cytopathic effect, primary screen, measles RdRp inhibitor project, single point, MLSMR library, absorbance; Measles virus-infected cells, CPE protection; protection (pct of control), % at 4 µM; 1.5% of 140,000 active; in the data active = protection mostly above about 24%, no sharp cut-off; inactive = mostly below about 26%
sdo1 growth: growth rescue of sdo1-depleted yeast, primary screen, S. cerevisiae, bone marrow failure model | z-score at 10 µM | S. cerevisiae sdo1-depleted JHY4D growth rescue, OD600 30 h; stronger effect = higher value; pdr5 snq2 efflux-pump mutant strain | 0.21% of 140,000 active;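 active = z-score above 3 at both the 24 hr and the 30 hr optical density reads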;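 also: z-score against mean and SD of all compound wells on the same plate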
ROMK mod: ROMK potassium channel modulators, primary screen, cell-based, thallium flux, MLSMR library. ATP-sensitive inward rectifier potassium channel 1 (Homo sapiens), P48048. B-score at 10 µM. Tet-inducible ROMK, thallium flux fluorescence; actives lie on both sides. 2% of 130,000 active;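 active = signal ratio slope over the read window, or its plate-corrected B-score, at least 3 SD from the plate mean, either direction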;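 also: B-score of the F/F0 ratio slope over 7 to 12 s after thallium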
Target sequence (P48048 whole entry, looked up): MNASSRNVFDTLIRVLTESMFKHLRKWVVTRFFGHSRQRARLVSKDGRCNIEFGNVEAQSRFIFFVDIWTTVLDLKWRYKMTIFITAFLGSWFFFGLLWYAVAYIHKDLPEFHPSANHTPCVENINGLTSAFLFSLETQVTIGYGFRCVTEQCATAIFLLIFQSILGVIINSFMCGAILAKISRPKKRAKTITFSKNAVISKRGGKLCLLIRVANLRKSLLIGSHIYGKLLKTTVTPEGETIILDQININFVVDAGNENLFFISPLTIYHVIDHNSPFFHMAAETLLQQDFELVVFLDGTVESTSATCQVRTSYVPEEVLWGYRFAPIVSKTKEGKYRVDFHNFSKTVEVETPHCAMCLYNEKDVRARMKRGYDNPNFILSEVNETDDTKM
INS promoter inh: inhibitors of insulin promoter-driven GFP, primary screen, imaging, TRM-6 cells (human fetal islet line), eGFP reporter, cell count. reporter expression induced with tamoxifen. inhibition, % at 2 µM. 0.9% of 130,000 active;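 active = inhibition above the mean plus 3 SD, with well images judged a real hit on visual review, cut at about 60% in these data, passing the limit was not always enough; inconclusive = inhibition over the cutoff but images rejected on review; inactive = inhibition not above the cutoff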
ROMK hit retest: ROMK channel modulator hit retest, confirmation, cell-based, thallium flux, duplicate, resupplied hits; shares compounds with ROMK mod; fluorescence ratio; stronger effect = lower value; normalized thallium flux (F/F0 slope) at 10 µM; 54% of 3,000 active; AID 1917, 2009;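 active = Flux at 10 µM at least 3 SD below or above vehicle control mean in one or both replicates; inconclusive = no clear call, values can overlap the other calls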
* marks the source's active call; other numbers are inactive results.

Results for CCn1c(=O)[nH]c(=O)c2c(N)c(C(=O)c3ccccc3OC)sc21 ?
Measles CPE: 8; sdo1 growth: 0.94; ROMK mod: 3.7*; INS promoter inh: 44; ROMK hit retest: 0.095

How did CCOC(=O)N1CCC(n2c(SCC(=O)NCCC3=CCCCC3)nc3ccccc3c2=O)CC1 do in these assays?
Measles CPE: 11; sdo1 growth: -0.85; ROMK mod: -7*; ROMK hit retest: inconclusive

How did CC(=O)OC(C(=O)NCc1ccco1)c1ccncc1 (configuration not stated) do in these assays?
Measles CPE: 4; sdo1 growth: 0.86; ROMK mod: 1; INS promoter inh: 15

Results for Cc1cccc(NS(=O)(=O)c2ccc3[nH]c(=O)cc(C(=O)OC(C)C(=O)Nc4ccc([N+](=O)[O-])cc4)c3c2)c1 (configuration not stated) ?
ROMK mod: -3.1*; ROMK hit retest: inconclusive

How did CCCCn1c(=N)n(CC(O)COc2cccc(C)c2)c2ccccc21 (configuration not stated) do in these assays?
Measles CPE: 2; sdo1 growth: 0.36; ROMK mod: -5.8*; INS promoter inh: -36; ROMK hit retest: 0.051*

How did CCn1c(/C=C/Nc2ccccc2)[n+](CC)c2ccc(Cl)cc21 do in these assays?
Measles CPE: 15; sdo1 growth: 0.82; ROMK mod: -3.2*; INS promoter inh: -38; ROMK hit retest: inconclusive

What do the screens show for `Cc1ccc(NS(=O)(=O)c2cc3c4c(cccc4c2)C(=O)NC3=O)cc1`?
ROMK mod: 1.7*; ROMK hit retest: inconclusive

What do the screens show for `NCCOc1ccc(C23CC4CC(CC(C4)C2)C3)cc1`?
ROMK mod: -2.9*; ROMK hit retest: 0.063*

How did O=C(c1ccc(Cl)cc1)c1c[nH]c(C(=O)NNc2ccccc2)c1 do in these assays?
ROMK mod: -0.36; INS promoter inh: 42

How did O=C(CN1C(=O)CSc2ccc(S(=O)(=O)N3CCOCC3)cc21)NCc1cccnc1 do in these assays?
ROMK mod: 0.095; INS promoter inh: -27

What do the screens show for `CC(C(=O)NC(=O)NC1CCCCC1)N1CCN(C(c2ccccc2)c2ccccc2)CC1` (configuration not stated)?
Measles CPE: 16; sdo1 growth: -0.01; ROMK mod: -3.3*; INS promoter inh: 3; ROMK hit retest: 0.057*

What do the screens show for `Nc1ccc2c(c1)Oc1ccccc1C=C2`?
ROMK mod: -3.2*; INS promoter inh: -124; ROMK hit retest: 0.07

What do the screens show for `CC(=O)c1ccc(N2CCN(C(=O)COc3ccc(F)cc3)CC2)c(F)c1`?
Measles CPE: 2; sdo1 growth: 0.32; ROMK mod: -2.8*; INS promoter inh: -12; ROMK hit retest: 0.061*

Results for O=C(CSc1cccc(C(F)(F)F)c1)Nc1ccc(Cl)cc1Cl ?
Measles CPE: 5; sdo1 growth: -0.74

What do the screens show for `COc1ccccc1N=Cc1c(C)c(C#N)c2[nH]c3ccccc3n2c1=O`?
ROMK mod: -3.3*; ROMK hit retest: 0.067*

Results for COc1cccc(C(=O)CC(=O)C(=O)Nc2cc(Cl)c(OC)cc2OC)c1 ?
ROMK mod: 1.1; INS promoter inh: -17

What do the screens show for `CC(C)N(CCn1c(=S)[nH]c2ccccc2c1=O)C(C)C`?
Measles CPE: 6; sdo1 growth: 0.36; ROMK mod: 3.2*; INS promoter inh: 48; ROMK hit retest: 0.068*

Results for COC(=O)CSc1nnc(-c2ccc(NS(=O)(=O)c3ccccc3)cc2)o1 ?
Measles CPE: 8; sdo1 growth: -1.1; ROMK mod: -3.5*; ROMK hit retest: 0.056*

Results for COC(=O)c1cc(NC(=O)C2CCCN(S(=O)(=O)c3c(C)n[nH]c3C)C2)cc(C(=O)OC)c1 (configuration not stated) ?
ROMK mod: 0.9

What do the screens show for `CCN(CC)c1ccc(NC(=O)c2cnccn2)cc1S(=O)(=O)Nc1ccc(OC)cc1`?
Measles CPE: 6; sdo1 growth: -1.4; ROMK mod: 1.2; INS promoter inh: -46

Results for CN(C)CCCNC(=O)c1cc(C(=O)C2CCCCC2)c[nH]1 ?
ROMK mod: -0.053

How did COc1cccc(C(=O)c2sc(NC(C)C)nc2N)c1 do in these assays?
Measles CPE: 8; sdo1 growth: -1.4; ROMK mod: -1.6; INS promoter inh: -4

Results for O=C(c1ccco1)N1CCN(c2ncnc3c2nnn3Cc2ccccc2Cl)CC1 ?
Measles CPE: 5; sdo1 growth: -0.74; ROMK mod: -5.1*; INS promoter inh: -6; ROMK hit retest: 0.07

Results for CC(C)NS(=O)(=O)c1ccc(CCC(=O)Nc2ccc3c(c2)OCO3)cc1 ?
Measles CPE: 12; sdo1 growth: 0.93; INS promoter inh: -479

How did c1ccc(OCCn2cnc3ccccc32)cc1 do in these assays?
Measles CPE: 15; sdo1 growth: 0.94; ROMK mod: -2.2*; INS promoter inh: -152; ROMK hit retest: 0.067*

Results for CN1CCN(c2ccc([N+](=O)[O-])cc2/C=N/NC(=O)c2cccc([N+](=O)[O-])c2)CC1 ?
Measles CPE: 17; sdo1 growth: 0.2; ROMK mod: -2.3*; INS promoter inh: 10; ROMK hit retest: 0.058*

What do the screens show for `COc1cccc(C2SCC(=O)N2c2ccc(Br)cc2)c1OC` (configuration not stated)?
Measles CPE: 34; sdo1 growth: -0.89; ROMK mod: 0.091

How did Cc1nc2ccccc2n1CC(O)COc1ccccc1Cl (configuration not stated) do in these assays?
ROMK mod: -1.6; INS promoter inh: inconclusive; ROMK hit retest: 0.057*

Results for CC(C)c1[nH]nc2c1C(c1cccs1)C(C#N)=C(N)O2 (configuration not stated) ?
Measles CPE: 12; sdo1 growth: -0.27; ROMK mod: -5.7*; INS promoter inh: 47; ROMK hit retest: 0.058*

What do the screens show for `O=C(NC(=O)c1ccc(Cl)cc1)Nc1ccc(-c2cnco2)cc1`?
ROMK mod: 0.18

Results for CCN1/C(=C/c2ccc3cccc(C)c3[n+]2CC)Sc2ccccc21 ?
Measles CPE: 6; sdo1 growth: -3.1; INS promoter inh: -233

How did COCCn1c(COc2ccc(C)cc2)nc2ccccc21 do in these assays?
Measles CPE: 6; sdo1 growth: -0.36; INS promoter inh: -109

Results for CC(C)CC(COCc1ccc(Cl)cc1)N1CCN(C(=O)c2ccc(Cl)cc2Cl)CCC1=O (configuration not stated) ?
Measles CPE: 34; sdo1 growth: -0.64; ROMK mod: -2.1; INS promoter inh: -55

Results for CCn1c(=O)c2c3c(sc2n2c(=S)[nH]nc12)CCC3 ?
Measles CPE: 14; sdo1 growth: -1.7; ROMK mod: 2.3*; INS promoter inh: -20; ROMK hit retest: 0.079

How did Cc1ccc(NC(=O)C(Nc2ccccc2)c2ccccc2)cc1 (configuration not stated) do in these assays?
Measles CPE: 11; sdo1 growth: -0.77; INS promoter inh: -70; ROMK hit retest: 0.083
